Results filed as inconclusive are left out. Activity calls are given as the source filed them. The call rests on the fitted dose curve; in most records, active means well fitted inhibition curve with a large enough effect; inconclusive means small, poorly fitted or top-dose-only effect; inactive means flat fitted curve, though single readings scatter.

The nature of one assay: qHTS profiling for inhibitors of Plasmodium falciparum proliferation (AID 504749).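 Further: 0% = DMSO vehicle and full inhibition = artemisinin control; nearly all actives have a fitted effect of over 60% in size.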 The settings on record: P. falciparum in erythrocytes, SYBR Green DNA, 72 h; at 28.7 µM (top of the series); parasite line A. The essentials:
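Quantitative HTS: compounds pinned into medium, infected erythrocytes added (0.3% parasitemia, 2.5% hematocrit), 72 h culture at 37 C under 5% CO2. Saponin/Triton lysis with SYBR Green I, overnight RT, then fluorescence read.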
For orientation: qHTS replaces the single test concentration by a dilution series.
Turning to `C[N+]1(C)CCCCC1COC(=O)C(O)(c1ccccc1)c1ccccc1` (stereo not given), the activity, negative = inhibition is -21.5% (inactive).

On to `Oc1cc(Cl)c(Cl)cc1Cl`, for which the activity, negative = inhibition is 4.1% (inactive).

Consider `CCOC(=O)c1ccccc1C(=O)OCC`, for which the activity, negative = inhibition was 8.38% (inactive).

As for `C[C@H]1CC[C@@H]2[C@@H](C)[C@H]3[C@H](C[C@H]4[C@@H]5CC=C6CC(O[C@@H]7O[C@H](CO)[C@H](O)[C@H](O[C@@H]8O[C@H](CO)[C@@H](O)[C@H](O)[C@H]8O)[C@H]7O[C@H]7O[C@@H](C)[C@H](O)[C@@H](O)[C@H]7O)CC[C@]6(C)[C@H]5CC[C@]34C)N2C1` (stereo not given in full), the activity, negative = inhibition was -2.66% (inactive).

For the molecule `CC[N+](C)(CC)CCOC(=O)C(O)(c1ccccc1)c1ccccc1`, the activity, negative = inhibition is 5.27% (inactive).

For the molecule `O=C(NCNC(=O)NC1C(=O)NC(=O)N1CO)NC1C(=O)NC(=O)N1CO` (stereo not given), the activity, negative = inhibition was 15.1% (inactive).

On to `Cn1sc(Cl)cc1=O`, for which the activity, negative = inhibition is 11.9% (inactive).

On to `[O]=[Cd]`, for which the activity, negative = inhibition was 10.1% (inactive).

For `O=c1[nH]cc(N(CCCl)CCCl)c(=O)[nH]1`, the activity, negative = inhibition is -0.577% (inactive).

Consider `CCCN1CCCC2Cc3[nH]ncc3CC21` (stereo not given), for which the activity, negative = inhibition is 7.25% (inactive).

With `CC(C)CCON=O`, the activity, negative = inhibition is -1.57% (inactive).

The assay is the same for the next values; noted with them: P. falciparum in erythrocytes, SYBR Green DNA, 72 h; at 28.7 µM (top of the series); parasite line B.
Consider `O=C(OCCN1CCCCC1)C(O)(c1ccccc1)c1ccccc1`, for which the activity, negative = inhibition was -1.95% (inactive).

As for `CC(N)Cc1ccc(O)cc1` (stereo not given), the activity, negative = inhibition was 1.76% (inactive).

In the case of `CC(=O)OC1CN2CCC1CC2` (stereo not given), the activity, negative = inhibition is 13.1% (inactive).

Regarding `COc1ccc(OC)c(C(O)C(C)N)c1` (stereo not given), the activity, negative = inhibition is -2.03% (inactive).

As to `FC(F)OC(F)(F)C(F)Cl` (stereo not given), the activity, negative = inhibition was 14% (inactive).

For the molecule `C[C@]12CCC(=O)C[C@@H]1CC[C@@H]1[C@@H]2CC[C@]2(C)[C@@H](O)CC[C@@H]12`, the activity, negative = inhibition is 4.65% (inactive).

In the case of `O=C(CCl)c1ccc(Oc2ccc(C(=O)CCl)cc2)cc1`, the activity, negative = inhibition is 2.87% (inactive).

As for `COc1ccc2c3c1O[C@H]1C(=O)CC[C@H]4[C@@H](C2)N(C)CC[C@]314`, the activity, negative = inhibition was -7.39% (inactive).

Take `ClC1C(Cl)C(Cl)C(Cl)C(Cl)C1Cl` (stereo not given): the activity, negative = inhibition was 13.2% (inactive).

In the case of `CC(C)(O)C1C2OC(=O)C1C1(O)CC3OC34C(=O)OC2C14C` (stereo not given), the activity, negative = inhibition is 0.0355% (inactive).

As to `CCC1(c2ccccc2)C(=O)NC(=O)N(C)C1=O` (stereo not given), the activity, negative = inhibition was 7.56% (inactive).

Regarding `S=C=S`, the activity, negative = inhibition is 20.2% (inactive).

As to `O=C(CS(=O)C(c1ccccc1)c1ccccc1)NO` (stereo not given), the activity, negative = inhibition is 0.0253% (inactive).

Take `CCC(N)Cc1c[nH]c2ccccc12` (stereo not given): the activity, negative = inhibition was 9.32% (inactive).

Regarding `CCOc1ccc2c3c1O[C@H]1[C@@H](O)C=C[C@H]4[C@@H](C2)N(C)CC[C@@]341`, the activity, negative = inhibition is -4.11% (inactive).

In the case of `CCC1(CC)C(=O)NC(=O)N(C)C1=O`, the activity, negative = inhibition is -5% (inactive).

Consider `CCC(C)(S(=O)(=O)CC)S(=O)(=O)CC`, for which the activity, negative = inhibition was 9.51% (inactive).

For `CCC1(c2ccccc2)C(=O)NC(=O)N(C(=O)c2ccccc2)C1=O` (stereo not given), the activity, negative = inhibition is 9.27% (inactive).

As to `C[N+]1(C)CCCCC1COC(=O)C(O)(c1ccccc1)c1ccccc1` (stereo not given), the activity, negative = inhibition was -9.17% (inactive).

Consider `Oc1cc(Cl)c(Cl)cc1Cl`, for which the activity, negative = inhibition was -8.4% (inactive).

With `CCOC(=O)c1ccccc1C(=O)OCC`, the activity, negative = inhibition is -4.32% (inactive).

`C[C@H]1CC[C@@H]2[C@@H](C)[C@H]3[C@H](C[C@H]4[C@@H]5CC=C6CC(O[C@@H]7O[C@H](CO)[C@H](O)[C@H](O[C@@H]8O[C@H](CO)[C@@H](O)[C@H](O)[C@H]8O)[C@H]7O[C@H]7O[C@@H](C)[C@H](O)[C@@H](O)[C@H]7O)CC[C@]6(C)[C@H]5CC[C@]34C)N2C1` (stereo not given in full): the activity, negative = inhibition was 12% (inactive).

Turning to `CC[N+](C)(CC)CCOC(=O)C(O)(c1ccccc1)c1ccccc1`, the activity, negative = inhibition is 8.78% (inactive).

`O=C(NCNC(=O)NC1C(=O)NC(=O)N1CO)NC1C(=O)NC(=O)N1CO` (stereo not given): the activity, negative = inhibition is 8.84% (inactive).

As to `Cn1sc(Cl)cc1=O`, the activity, negative = inhibition is 7.44% (inactive).

Turning to `[O]=[Cd]`, the activity, negative = inhibition was 8.29% (inactive).

Take `O=c1[nH]cc(N(CCCl)CCCl)c(=O)[nH]1`: the activity, negative = inhibition was -4.63% (inactive).

As to `CCCN1CCCC2Cc3[nH]ncc3CC21` (stereo not given), the activity, negative = inhibition is 13.9% (inactive).

In the case of `CC(C)CCON=O`, the activity, negative = inhibition was -11.8% (inactive).

These data come from PubChem BioAssay (NCATS).
